# Test results taken from PubChem BioAssay (NCATS).
# Unmarked numbers belong to inactive results. Inconclusive results are not listed. A call without a number means that no potency is given here. Activity calls are given as the source filed them. Unless noted, calls follow the shape of the dose curve; as a rule, active = well fitted curve in the direction sought with a large enough effect; inconclusive = small, poorly fitted or top-dose-only effect, or another doubt; inactive = no such curve, though single readings can be large; an effect the other way counts as inactive or inconclusive.
# Experiments:
# [1] = target: Rap guanine nucleotide exchange factor 3 (Homo sapiens) (UniProt O95398); experiment: Counterscreen qHTS for antagonist of cAMP-regulated guanine nucleotide exchange factor 3 (EPAC1) (AID 1645888);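 also: fluorescence loss as bound BODIPY-GDP is released from Rap1B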
# Sequence of Rap guanine nucleotide exchange factor 3 (Homo sapiens) (O95398 whole entry, looked up): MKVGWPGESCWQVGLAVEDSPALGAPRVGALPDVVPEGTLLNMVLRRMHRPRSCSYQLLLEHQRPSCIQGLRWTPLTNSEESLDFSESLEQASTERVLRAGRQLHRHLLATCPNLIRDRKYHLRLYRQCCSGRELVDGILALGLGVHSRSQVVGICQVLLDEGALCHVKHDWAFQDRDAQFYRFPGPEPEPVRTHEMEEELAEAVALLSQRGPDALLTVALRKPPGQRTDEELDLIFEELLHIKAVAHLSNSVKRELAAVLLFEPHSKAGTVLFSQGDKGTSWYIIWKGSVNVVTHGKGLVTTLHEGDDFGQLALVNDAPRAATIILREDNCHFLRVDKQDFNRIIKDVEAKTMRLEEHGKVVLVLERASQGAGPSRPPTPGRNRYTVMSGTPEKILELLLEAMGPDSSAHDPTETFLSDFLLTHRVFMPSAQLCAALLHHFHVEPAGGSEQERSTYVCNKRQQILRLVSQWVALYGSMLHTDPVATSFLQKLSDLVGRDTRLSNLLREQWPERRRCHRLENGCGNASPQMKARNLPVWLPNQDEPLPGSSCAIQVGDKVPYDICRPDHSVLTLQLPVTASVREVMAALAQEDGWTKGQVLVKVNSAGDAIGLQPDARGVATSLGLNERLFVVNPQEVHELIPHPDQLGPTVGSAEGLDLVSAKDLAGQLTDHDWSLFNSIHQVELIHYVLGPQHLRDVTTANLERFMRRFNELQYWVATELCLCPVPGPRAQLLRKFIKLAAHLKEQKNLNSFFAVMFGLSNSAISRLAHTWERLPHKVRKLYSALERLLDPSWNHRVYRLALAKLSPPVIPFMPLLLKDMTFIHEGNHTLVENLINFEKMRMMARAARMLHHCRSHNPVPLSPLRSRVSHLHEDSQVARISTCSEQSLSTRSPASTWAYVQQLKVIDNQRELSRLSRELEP
# Method in brief: (§1)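 Rap1B–BODIPY-GDP (250 nM) with 50 uM GDP; compounds pin-transferred to 9.74 nM–152 uM final (activator) or from 7.32 nM upwards (inhibitor). Fluorescence Ex/Em 480/540 nm read at 5 and 30 min, then after adding cAMP or buffer, at room temperature.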
# [2] = Stat Signaling Pathway (AID 446; active = well fitted curve in either direction with a large enough effect, not every such curve was filed as active;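 also: ME-180 cervical cancer cells given 40 pM IL-6 alongside compound; SIE-controlled beta-lactamase reporter measured as 460/530 nm FRET emission ratio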)
# Method in brief: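 ME-180 SIE-bla cells; overnight plating; cpd + IL-6 40 pM, 5 h, 37 C; LiveBLAzer 2.5 h RT; 460/530 nm emission ratio. Normalized to 300 pM IL-6 and 125 nM JAK inhibitor controls.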
# [3] = target: Glucocorticoid receptor (Homo sapiens) (UniProt P04150); experiment: GR-GFP Redistribution (AID 450;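 active = compounds whose dose series gives a full or clear partial fitted curve of increased nuclear translocation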; also: potency is read from the fitted curve at half-maximal effect); details: U2OS GR-GFP nuclear translocation, laser cytometry, 2 h
# Sequence of Glucocorticoid receptor (Homo sapiens) (P04150 whole entry, looked up, the tested form may be a part): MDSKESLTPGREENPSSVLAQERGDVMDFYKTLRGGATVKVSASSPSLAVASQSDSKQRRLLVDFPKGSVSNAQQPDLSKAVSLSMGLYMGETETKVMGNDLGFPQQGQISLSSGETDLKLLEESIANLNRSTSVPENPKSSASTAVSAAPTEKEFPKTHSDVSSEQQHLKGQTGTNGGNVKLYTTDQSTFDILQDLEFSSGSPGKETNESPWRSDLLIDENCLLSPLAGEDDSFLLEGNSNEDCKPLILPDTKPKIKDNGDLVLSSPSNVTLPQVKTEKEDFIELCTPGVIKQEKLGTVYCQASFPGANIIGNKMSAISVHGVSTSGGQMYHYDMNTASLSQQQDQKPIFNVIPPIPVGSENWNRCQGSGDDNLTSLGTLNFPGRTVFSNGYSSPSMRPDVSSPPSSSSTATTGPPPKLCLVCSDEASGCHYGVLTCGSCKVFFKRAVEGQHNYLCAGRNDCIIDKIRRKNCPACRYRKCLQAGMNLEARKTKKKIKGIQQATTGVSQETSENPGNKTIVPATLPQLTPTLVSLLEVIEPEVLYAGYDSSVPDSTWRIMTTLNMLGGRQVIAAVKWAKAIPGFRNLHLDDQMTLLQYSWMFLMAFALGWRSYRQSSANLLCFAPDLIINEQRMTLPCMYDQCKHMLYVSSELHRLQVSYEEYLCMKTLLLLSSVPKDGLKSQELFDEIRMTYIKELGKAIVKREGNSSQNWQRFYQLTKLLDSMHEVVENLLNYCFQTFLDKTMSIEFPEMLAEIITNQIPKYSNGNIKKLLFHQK
# [4] = target: Glucocorticoid receptor (Homo sapiens) (UniProt P04150); experiment: GR-EFC Redistribution (AID 451; calls by dose curve; also: potency is read from the fitted curve at half-maximal effect); details: CHO-K1 GR-EFC translocation, beta-gal luminescence, 2 h
# Method in brief: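 CHO-K1 cells expressing nuclear EA and GR-ED fragments of b-gal; compounds titrated up to 46 uM final, 2 h at 37 C. GR nuclear translocation read as complemented b-gal luminescence after 1 h RT detection.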
# [5] = target: Mitogen-activated protein kinase 10 (Mus musculus) (UniProt Q61831); experiment: JNK3 AlphaScreen Assay (AID 530; active = well fitted curve in either direction with a large enough effect, not every such curve was filed as active;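 also: kinase came from lysate of stimulated human HepG2 cells; signal reports phosphorylation of biotinylated GST-cJun 1-79 at Ser73 with 10 µM ATP; series mostly up to about 57 µM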)
# Method in brief: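 qHTS format: compounds tested as titrations against IL-1beta/TNF-alpha-activated HepG2 lysate JNK3 with biotin-GST-cJun substrate and 10 uM ATP at room temperature. Loss of anti-phospho-cJun AlphaScreen signal indicates inhibition.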
# [6] = target: 3',5'-cyclic-AMP phosphodiesterase 4B (Homo sapiens) (UniProt Q07343); experiment: qHTS Assay for Inhibitors of PDE-IV (AID 607; active = well fitted activation curve with a large enough effect in the main read-out, with a control signal flat, not every such curve was filed as active)
# Method in brief: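 ACTOne HEK293 cells carry a modified cAMP-gated CNG channel and express endogenous PDE4; plated 1000 cells/well, compounds up to 22.9 uM final. Membrane-potential dye fluorescence (ex 535/em 590) was read; parental cells received 10 uM forskolin + 100 uM RO 20-1724.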
# [7] = target: Guanine nucleotide-binding protein G(i) subunit alpha-1 (Homo sapiens) (UniProt P63096); experiment: qHTS Assay for Inhibitors of RGS12 GoLoco Motif Activity (Green Fluorophore) (AID 879);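 also: negative values mean loss of peptide binding seen as reduced polarization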
# Sequence of Guanine nucleotide-binding protein G(i) subunit alpha-1 (Homo sapiens) (P63096 whole entry, looked up): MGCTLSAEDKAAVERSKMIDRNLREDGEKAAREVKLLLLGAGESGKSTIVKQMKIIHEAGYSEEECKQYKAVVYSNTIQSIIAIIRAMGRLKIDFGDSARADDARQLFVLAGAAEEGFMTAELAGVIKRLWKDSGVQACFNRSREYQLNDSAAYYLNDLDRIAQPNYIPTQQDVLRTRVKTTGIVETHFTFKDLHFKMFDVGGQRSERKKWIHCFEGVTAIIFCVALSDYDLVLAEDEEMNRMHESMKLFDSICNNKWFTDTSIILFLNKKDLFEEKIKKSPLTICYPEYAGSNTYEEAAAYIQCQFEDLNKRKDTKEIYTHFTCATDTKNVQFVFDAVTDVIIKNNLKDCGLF
# Method in brief: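 Fluorescence polarization assay: 50 nM Gαi1 with 10 nM FITC-labeled RGS12 GoLoco peptide in 10 mM Tris pH 7.5, 150 mM NaCl, 0.1 mM GDP, 0.05% NP40, 10 min at room temperature with compound.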
# [8] = qHTS Assay for Identification of Small Molecule Antagonists for Thrombopoietin (TPO) Signaling Pathway (AID 918); details: TPO-dependent cell signaling reporter, antagonist mode; also: potency is read from the fitted curve at half-maximal effect; nearly all actives have a fitted effect of over 60% in size
# Method in brief: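 First, Ba/F3 reporter cells expressing human TPO receptor were held overnight without IL-3. Next, compound and 26 pM TPO were added. After 24 hrs incubation at 37 C, luciferase luminescence under the Glycoprotein IIb promoter was recorded.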
# [9] = target: Muscarinic acetylcholine receptor M1 (Rattus norvegicus) (UniProt P08482); experiment: qHTS Assay for Antagonists of Acetylcholine Muscarinic M1 Receptor: Measurement of IP-One Response (AID 944); also: nearly all actives have a fitted effect of over 75% in size
# Method in brief: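 Steps: plate transfected CHO-M1 cells overnight; add test compound, 10 min; add carbachol (200 nM, EC80) in stimulation buffer with LiCl; incubate 30 min; add labelled IP1 tracer and anti-IP1 antibody in lysis buffer; read HTRF after 10 min.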
# [10] = target: Pyruvate kinase (Leishmania mexicana) (UniProt Q27686); experiment: qHTS Validation Assay for Inhibitors of Leishmania Mexicana Pyruvate Kinase (AID 945)
# Sequence of Pyruvate kinase (Leishmania mexicana) (Q27686 2-499 E452W): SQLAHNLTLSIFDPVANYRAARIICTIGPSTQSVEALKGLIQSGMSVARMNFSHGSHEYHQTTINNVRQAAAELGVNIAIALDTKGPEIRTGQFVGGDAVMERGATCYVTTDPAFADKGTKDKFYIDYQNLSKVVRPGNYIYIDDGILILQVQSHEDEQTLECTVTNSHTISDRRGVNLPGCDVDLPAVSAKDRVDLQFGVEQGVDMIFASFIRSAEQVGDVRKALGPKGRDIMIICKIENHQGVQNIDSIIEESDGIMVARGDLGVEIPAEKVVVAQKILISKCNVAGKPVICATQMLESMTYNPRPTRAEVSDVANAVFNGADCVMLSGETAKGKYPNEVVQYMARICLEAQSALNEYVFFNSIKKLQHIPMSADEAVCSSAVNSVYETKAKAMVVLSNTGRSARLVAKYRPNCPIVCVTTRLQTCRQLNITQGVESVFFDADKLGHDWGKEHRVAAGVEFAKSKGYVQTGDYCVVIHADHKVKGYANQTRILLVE
# Method in brief: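 Substrate mix (0.5 mM PEP, 0.1 mM ADP, 7 mM MgCl2, 50 mM KCl, pH 7.2 imidazole) received compound by pin tool, then 0.2 nM LmPYK E451W. After 1 h at room temperature, PKLight was added and luminescence measured.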
# [11] = target: Pyruvate kinase PKM (Homo sapiens) (UniProt P14618); experiment: qHTS Assay for Activators of Human Muscle Pyruvate Kinase (AID 954; active = well fitted curve in the direction sought with a large enough effect, not every such curve was filed as active)
# Method in brief: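 Luminescence from a luciferase ATP-detection/stop reagent reported PKM2 activity. Reactions contained 0.1 nM purified human enzyme, 0.5 mM PEP, 0.1 mM ADP and 7 mM MgCl2 at pH 7.2, run 1 h at RT.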
# [12] = target: Alpha-galactosidase A (Homo sapiens) (UniProt P06280); experiment: Counterscreen for Glucocerebrosidase Inhibitors: qHTS Assay for Human alpha-Galactosidase at pH 4.5 (AID 992)
# Sequence of Alpha-galactosidase A (Homo sapiens) (P06280 whole entry, looked up): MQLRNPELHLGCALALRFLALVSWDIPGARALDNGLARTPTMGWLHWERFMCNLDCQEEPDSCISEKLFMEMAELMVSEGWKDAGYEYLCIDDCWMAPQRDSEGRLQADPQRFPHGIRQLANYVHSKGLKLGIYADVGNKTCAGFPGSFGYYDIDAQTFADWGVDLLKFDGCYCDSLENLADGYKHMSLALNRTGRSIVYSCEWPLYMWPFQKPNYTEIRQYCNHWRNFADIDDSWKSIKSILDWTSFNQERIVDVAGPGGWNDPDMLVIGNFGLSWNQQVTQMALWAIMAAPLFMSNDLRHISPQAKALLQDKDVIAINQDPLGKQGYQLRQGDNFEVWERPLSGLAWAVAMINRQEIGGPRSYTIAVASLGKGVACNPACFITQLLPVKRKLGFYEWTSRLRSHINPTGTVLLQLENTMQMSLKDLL
# Method in brief: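 Enzyme at 2 nM final was combined with compound (0.7 nM to 77 uM) and 80 uM 4-methylumbelliferyl alpha-D-galactopyranoside in 50 mM citric acid, 0.005% Tween-20, pH 4.5. After 20 min at room temperature, fluorescence was read (Ex 365/Em 440 nm); AC50 came from Hill fits.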
# [13] = target: alpha-glucosidase (Oryza sativa, rice) (UniProt Q653V4); experiment: Counterscreen for Glucocerebrosidase Inhibitors: qHTS Assay for Rice alpha-Glucosidase at pH 5.0 (AID 997)
# Method in brief: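 Rice alpha-glucosidase (4 nM final) with 400 uM 4-methylumbelliferyl-alpha-D-glucopyranoside in citrate buffer pH 5.0, 20 min at room temperature, stopped at pH 10; fluorescence 365/440 nm, compounds 0.7 nM–77 uM, AC50 from Hill fits.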
# [14] = target: DNA repair nuclease/redox regulator APEX1 (Homo sapiens) (UniProt P27695); experiment: qHTS Validation Assay for Inhibitors of the Human Apurinic/apyrimidinic Endonuclease 1 (APE1) (AID 1705;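 also: TAMRA fluorescence gain over two minutes as APE1 cuts a quenched THF abasic duplex; series mostly up to about 57 µM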)
# Method in brief: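 qHTS, 1536-well. APE1 + cpd 15 min RT → 50 nM TAMRA/BHQ-2 THF-abasic dsDNA substrate → kinetic fluorescence, 3 reads/60 s; delta(read3−read1) = reaction progress. No-enzyme buffer = negative control.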
# [15] = Counterscreen for APE1 Inhibitors: Fluorescent Dye Displacement Validation Assay (AID 1707)
# Method in brief: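 Thiazole Orange displacement from dsDNA: 250 nM ThO with 50 nM TAMRA-labelled abasic-site (tetrahydrofuran) duplex in 50 mM Tris-HCl pH7.5, 50mM NaCl, 2 mM MgCl2, 0.01% Tween-20. Loss of endpoint fluorescence (ex 480 nm, em 540 nm) flags DNA binders.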
# [16] = qHTS for differential inhibitors of proliferation of Plasmodium falciparum line 7G8 (AID 1815);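 also: potency is read from the fitted curve at half-maximal effect; parasite growth measured after three days of incubation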
# [17] = qHTS for differential inhibitors of proliferation of Plasmodium falciparum line GB4 (AID 1816); details: Potency: Plasmodium falciparum GB4 proliferation inhibition;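 also: potency is read from the fitted curve at half-maximal effect; parasite growth measured after 72 h incubation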
# [18] = target: Ferritin light chain (Equus caballus) (UniProt P02791); experiment: qHTS Validation Assay for Identification of Novel General Anesthetics (AID 2323); also: series mostly up to about 77 µM
# Method in brief: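 Fluorescence at 535 nm (excitation 380 nm) reported loss of 1-AMA binding to horse-spleen apoferritin (10 uM) in PBS with 50% saturated 1-aminoanthracene, after 10 min room-temperature incubation with compound; values from Hill fits of normalized response.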
# [19] = target: ATP-dependent DNA helicase Q1 (Homo sapiens) (UniProt P46063); experiment: qHTS Validation Assay for Inhibitors of RecQ-Like Dna Helicase 1 (RECQ1) (AID 2353)
# Method in brief: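 50 nM RECQ1T1 preincubated 15 min with compound in Tris pH 8.0 buffer with MgCl2, DTT, Tween-20 and 2.5 ug/ml poly(dI-dC); started with 200 nM TAMRA/BHQ-2 forked duplex and 2 mM ATP. Unwinding read as fluorescence (525/598 nm), two reads 2 h apart.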
# [20] = target: M-phase phosphoprotein 8 (Homo sapiens) (UniProt Q99549); experiment: qHTS Validation Assay for Inhibitors for MPP8 Chromodomain Interactions with Methylated Histone Tails (AID 488949); also: potency is read from the fitted curve at half-maximal effect; nearly all actives have a fitted effect of over 55% in size
# Sequence of M-phase phosphoprotein 8 (Homo sapiens) (Q99549 whole entry, looked up): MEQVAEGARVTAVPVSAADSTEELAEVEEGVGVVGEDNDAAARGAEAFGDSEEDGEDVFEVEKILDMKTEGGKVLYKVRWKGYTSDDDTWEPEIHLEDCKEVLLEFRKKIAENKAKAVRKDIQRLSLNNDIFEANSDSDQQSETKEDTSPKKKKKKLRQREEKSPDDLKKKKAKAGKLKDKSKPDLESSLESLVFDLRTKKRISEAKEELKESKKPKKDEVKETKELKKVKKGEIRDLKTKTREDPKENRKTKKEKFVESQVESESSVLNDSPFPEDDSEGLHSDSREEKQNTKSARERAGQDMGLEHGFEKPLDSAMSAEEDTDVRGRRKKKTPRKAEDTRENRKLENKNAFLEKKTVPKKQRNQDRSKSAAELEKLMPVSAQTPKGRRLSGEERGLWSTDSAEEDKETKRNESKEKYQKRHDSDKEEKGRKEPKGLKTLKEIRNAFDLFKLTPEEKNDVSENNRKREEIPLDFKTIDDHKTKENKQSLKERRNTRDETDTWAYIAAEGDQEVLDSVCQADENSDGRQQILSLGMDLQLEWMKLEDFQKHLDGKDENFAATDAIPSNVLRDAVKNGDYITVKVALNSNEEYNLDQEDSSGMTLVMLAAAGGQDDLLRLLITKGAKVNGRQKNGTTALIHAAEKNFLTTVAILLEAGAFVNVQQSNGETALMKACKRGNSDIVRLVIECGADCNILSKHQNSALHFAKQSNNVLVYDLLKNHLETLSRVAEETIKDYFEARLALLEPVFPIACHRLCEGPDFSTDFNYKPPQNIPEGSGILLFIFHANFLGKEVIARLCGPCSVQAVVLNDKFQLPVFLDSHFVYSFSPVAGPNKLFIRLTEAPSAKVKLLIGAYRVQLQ
# Method in brief: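 50 nM MPP8 + 50 nM b-H3K9me3 peptide, PBS pH 7.4/0.01% Tween-20, 30 min RT; + cpd 30 min RT; + AlphaScreen donor/Ni-chelate acceptor beads 10 ug/mL final, 30 min dark; luminescence read.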
# [21] = target: Thyrotropin receptor (Homo sapiens) (UniProt P16473); experiment: qHTS Assay for Antagonists of the Thyroid Stimulating Hormone Receptor (AID 488980); also: series mostly up to about 58 µM
# Sequence of Thyrotropin receptor (Homo sapiens) (P16473 whole entry, looked up): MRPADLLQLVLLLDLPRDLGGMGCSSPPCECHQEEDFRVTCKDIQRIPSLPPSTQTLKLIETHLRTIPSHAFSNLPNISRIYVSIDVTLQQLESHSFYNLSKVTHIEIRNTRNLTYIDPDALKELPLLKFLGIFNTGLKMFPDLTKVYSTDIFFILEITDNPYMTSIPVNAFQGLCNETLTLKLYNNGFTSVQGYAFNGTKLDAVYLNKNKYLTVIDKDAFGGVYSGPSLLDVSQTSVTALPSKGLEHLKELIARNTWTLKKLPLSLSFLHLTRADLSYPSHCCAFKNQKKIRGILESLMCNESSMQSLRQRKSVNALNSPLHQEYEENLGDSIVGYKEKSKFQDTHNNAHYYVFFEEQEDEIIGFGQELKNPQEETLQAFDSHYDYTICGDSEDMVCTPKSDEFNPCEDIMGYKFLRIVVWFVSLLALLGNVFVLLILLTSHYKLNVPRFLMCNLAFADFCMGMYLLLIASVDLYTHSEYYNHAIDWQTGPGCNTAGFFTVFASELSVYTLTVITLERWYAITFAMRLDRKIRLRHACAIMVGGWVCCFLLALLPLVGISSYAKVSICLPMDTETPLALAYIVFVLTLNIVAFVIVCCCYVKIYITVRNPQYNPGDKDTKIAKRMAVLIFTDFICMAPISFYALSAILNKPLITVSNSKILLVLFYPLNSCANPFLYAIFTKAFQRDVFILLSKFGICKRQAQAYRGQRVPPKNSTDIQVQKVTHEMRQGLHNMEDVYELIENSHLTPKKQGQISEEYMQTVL
# Method in brief: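 Readout is cAMP by HTRF competition between cellular cAMP and cAMP-d2 for a cryptate-labelled antibody. Antagonism was assessed in TSHR-transfected HEK293 cells stimulated with 4 nM TSH (EC80, final) in the presence of RO 20-1724.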
# [22] = target: Thyrotropin-releasing hormone receptor (Homo sapiens) (UniProt P34981); experiment: qHTS for Small Molecule Agonists and Allosteric Enhancers of Human TRH Receptor: Validation Screen for Agonists (AID 493127;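 active = calcium activation more than 3 SD above the typical response in the agonist read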;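 also: intracellular calcium rise by fluo-8 fluorescence before TRH EC20 addition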); details: TRH receptor agonist cell assay; at 2 µM; active compounds read high
# Sequence of Thyrotropin-releasing hormone receptor (Homo sapiens) (P34981 whole entry, looked up): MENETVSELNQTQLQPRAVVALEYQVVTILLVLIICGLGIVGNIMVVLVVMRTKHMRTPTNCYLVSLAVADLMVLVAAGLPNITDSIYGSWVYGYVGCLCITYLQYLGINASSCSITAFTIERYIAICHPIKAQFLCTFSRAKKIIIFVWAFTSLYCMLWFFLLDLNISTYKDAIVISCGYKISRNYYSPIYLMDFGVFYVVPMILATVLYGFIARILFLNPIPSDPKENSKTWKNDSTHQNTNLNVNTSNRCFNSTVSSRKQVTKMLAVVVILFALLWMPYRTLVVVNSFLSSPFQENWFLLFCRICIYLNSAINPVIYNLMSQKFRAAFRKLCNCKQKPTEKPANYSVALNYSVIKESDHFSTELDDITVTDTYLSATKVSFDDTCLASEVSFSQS
# Method in brief: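 Gq-coupled calcium mobilization in TRHR cells after compound addition, monitored kinetically with fluo-8 dye on an FDSS reader.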
# [23] = target: Galactokinase (Homo sapiens) (UniProt P51570); experiment: qHTS Validation Assay for Inhibitors of Human Galactokinase (GALK) (AID 493189)
# Method in brief: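 5 nM GALK / 100 uM galactose / 35 uM ATP, 20 mM HEPES pH8.0, 5 mM MgCl2, 60 mM NaCl, 1 mM DTT, 0.01% BSA (final). RT 1 h; Kinase-Glo Plus luminescence.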
# [24] = Validation screen for small molecules that induce DNA re-replication in SW480 colon adenocarcinoma cells (AID 504364)
# Method in brief: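 Cells are treated 48 hr with test compound, stained 40 min with Hoechst at 37 C, and scanned for nuclear fluorescence; compounds inducing re-replication increase nuclei with elevated intensity.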
# [25] = target: Rap guanine nucleotide exchange factor 3 (Homo sapiens) (UniProt O95398); experiment: Counterscreen qHTS for agonist of cAMP-regulated guanine nucleotide exchange factor 3 (EPAC1) (AID 1645889); also: nearly all actives have a fitted effect of over 40% in size; also: potency is read from the fitted curve at half-maximal effect
# Method in brief: as §1
smiles,measurement,setting,value
COc1ccc(-c2nc3ccccc3nc2-c2ccccc2)cc1OC,Potency,[1],inactive
O=c1cc(Cl)c(-c2ccccc2)nn1Cc1ccc(Cl)cc1,Potency,[1],inactive
Clc1ccc(C2Nc3cccc4cccc(c34)N2)c(Cl)c1,Potency,[1],inactive
CC(C)C[C@H](N)CSSC[C@@H](N)CC(C)C,outcome,[2],inactive
same,Potency,[3],> 46 µM
same,Potency,[4],> 46 µM
same,Potency,[5],inactive
same,Potency,[6],inactive
same,Potency,[7],inactive
same,Potency,[8],12.6 µM (active)
same,Potency,[9],inactive
same,outcome,[10],inactive
same,outcome,[11],inactive
same,outcome,[12],inactive
same,outcome,[13],inactive
same,Potency,[14],inactive
same,outcome,[15],inactive
same,Potency,[16],14.1 µM (active)
same,Potency,[17],10 µM (active)
same,outcome,[18],inactive
same,outcome,[19],inactive
same,Potency,[20],50.1 µM (active)
same,outcome,[21],inactive
same,activation,[22],6.19%
same,outcome,[23],inactive
same,Potency,[24],inactive
COc1ccc(-c2n[nH]c(C)c2-c2ccccc2OC)c(O)c1,Potency,[1],inactive
same,Potency,[25],inactive
COc1ccc(C(=O)Nc2ccccc2C(=O)O)cc1NC(=O)C(c1ccccc1)c1ccccc1,Potency,[25],112 µM (active)
